Where “and” joins values, the source holds several entries; their conditions need not be identical. Equal entries are not always repeated. In all, about 410,000 compounds went through this assay and about 7,200 (1.8%) were called active. Not shown: some 7% with an inconclusive outcome. This is one part of a sample in which actives are shown more often than they occur. Calls follow the shape of the dose curve; as a rule, active = well fitted activation curve with a large enough effect; inconclusive = small, poorly fitted or top-dose-only effect, or another doubt; inactive = no such curve, though single readings can be large or run the other way.
Assay: qHTS of TDP-43 Inhibitors; also: nearly all actives have a fitted effect of over 50% in size; as to growth rescue (activation): % of control where 0% means no effect
Conditions: TDP-43 expressing yeast growth rescue, BacTiter-Glo, 24 h; series mostly up to 46.1 µM; growth rescue (activation): at the top concentration
How it was run: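 Cell-based yeast growth screen: TDP-43 expression induced in galactose, inoculum OD600=0.02 after raffinose pregrowth to mid-log. Read-out BacTiter-Glo luminescence at 24 hr, 30 deg C; inhibition of toxicity seen as signal increase.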
Potency is read from the fitted curve at half-maximal effect.

Growth rescue (activation), inactive:
COCCCNC(=O)c1ccc2c(c1)ncn2-c1ccccc1OC 7.43%
O=C(Cc1ccc(Cl)cc1)Nc1ccc2nn(-c3ccc(Cl)cc3)nc2c1 5.59%
C=CCn1c(-c2ccccc2OCC)n[nH]c1=S 4.11%
CC(=O)c1ccc(NC(=O)c2nc3nc(C)cc(C(F)F)n3n2)cc1 21.4%
Cc1nn(-c2ccccc2)c2sc(C(=O)N(Cc3ccco3)C(C)C(=O)NC(C)(C)C)cc12 (stereo unspecified) 11.9%
COc1ccc(S(=O)(=O)N2CCOCC2)c(C)c1C 8.68%
O=C1c2ccccc2S(=O)(=O)N1Cc1c(F)cccc1Cl -8.24%
Cc1ccc(F)cc1NC(=O)CCSc1nc(-c2ccco2)cc(C(F)(F)F)n1 0%
CCOC(=O)c1cccc(NS(=O)(=O)c2cc(-c3cnc(C)o3)ccc2OC)c1 22.8%
COc1ccc2c(c1)C=C(C(=O)NCc1cc(Br)ccc1OC)CO2 5.98% [at 9.22 µM]
COC(=O)c1c(NC(=O)c2cc(=O)c3c(C)cc(C)cc3o2)sc2c1CCCC2 0%
Cc1cn(C)c(CC(=O)NCc2ccc(Cl)cc2)c1C(=O)O 15.2%
CCOc1ccc(OCC)c(NS(=O)(=O)c2ccc3[nH]c(=O)ccc3c2)c1 17.4%
CCOc1ccc(CNCc2c(C(=O)O)c(C)n(Cc3cccc(OC)c3)c2C)cc1OC 20.8%
COc1ccc(OCCn2cc(C(=O)C3CCCCC3)c3ccccc32)cc1 -3.37%
CCC(=O)N1CCc2cc(S(=O)(=O)NC(CC(C)C)C(=O)NCCc3cccc(C)c3)ccc21 (stereo unspecified) 12.7%
Cc1cc(/C=N/NC(N)=O)c(C)n1C1CCCCC1 -16.5%
Cc1ccc(C)c(N2CCN(C(=O)C3CCC(CNS(=O)(=O)c4cccs4)CC3)CC2)c1 (stereo unspecified) 1.45%
CCOC(=O)c1ccc(NC(=O)Cn2c(=O)n(-c3ccc(C)cc3)c(=O)c3c2cnn3C)cc1 3.5%
CCOc1ccc(NC(=O)c2c(NC(=O)Cc3ccccc3)sc3c2CCCCC3)cc1 0.279%
CC(C)(C)NC(=O)Cn1cnc2cc([N+](=O)[O-])ccc2c1=O 12.4%
O=C(Nc1ccc2c(c1)OCO2)c1sc2cc(Cl)ccc2c1Cl 11.5%
COC(=O)c1cc(NC(=O)c2sc3ccccc3c2Cl)cc(C(=O)OC)c1 11.6%
CCOCCc1nn2c(=O)cc(COC(=O)CNC(=O)c3ccc(C(C)(C)C)cc3)nc2s1 7.41%
Cc1ccc(Cn2c(=O)n(Cc3nc(-c4ccccc4)no3)c(=O)c3cc4c(cc32)OCO4)cc1 1.98%
CCN(CCCNC(=O)c1ccc(Sc2ccc(C)cc2)c(NC(C)=O)c1)c1cccc(C)c1 14.4%
NC(=O)CSc1c[nH]c2ccccc12 -0.941%
CCOc1cccc2c1N[C@@H](c1ccc(C(=O)O)cc1)[C@H]1CC=C[C@@H]21 28%
O=C(NCCc1ccccc1)C(=O)NCC(c1ccco1)S(=O)(=O)c1ccccc1 (stereo unspecified) 11.7%
CCn1nccc1C(=O)Nc1ccc(S(=O)(=O)NC23CC4CC(CC(C4)C2)C3)cc1 -9.71%
Cc1oc2ccc(O)c(CN3CCC(C)CC3)c2c1C(=O)Nc1ccccc1 18.6%
CC(C)(C)c1ccc(S(=O)(=O)Nc2ccc(O)c(Sc3nc4ccccc4s3)c2)cc1 17.8%
Cc1ccc(-n2c(=O)c3cccnc3n2CC(=O)Nc2ccccc2C(F)(F)F)cc1C 21.9%
O=C(CSc1nnc(CNC(=O)c2ccc(F)cc2)o1)Nc1ccc2c(c1)OCO2 -0.573%
Cn1c(=O)c([N+](=O)[O-])c(Oc2ccccc2)c2ccccc21 17.6%
COc1cc(C(=O)Nc2ccc(OCc3cc(=O)n4ccc(C)cc4n3)cc2)cc(OC)c1OC 0.643%
O=C(CCSc1ccccc1)NCCSc1ccccn1 0%
CCc1cnc2c(c1SCC(=O)c1ccccc1)c(=O)n(C)c(=O)n2C 16.8%
O=C(NCCCc1ccccc1)c1ccc2c(c1)sc1nc(-c3ccc(F)cc3)cn12 1.87%
CC1CC(=O)N(CC(=O)Nc2cccc(Cl)c2)c2ccccc2S1(=O)=O (stereo unspecified) -1.06%
COc1ccc([N+](=O)[O-])cc1NCC(=O)c1ccc(C)cc1 -14.4%
COc1ccc(OCc2ccc(-c3nc(C#N)c(N4CCN(c5ccccc5)CC4)o3)o2)cc1 6.14%
CO/N=C(\N)c1ccc([N+](=O)[O-])cc1 14.3%
Cc1cc2ncn(CCCCOc3ccccc3)c2cc1C -9.16%
O=C(CSc1nc2c(c(=O)[nH]1)CN(Cc1ccc(F)cc1)CC2)Nc1ccccc1Cl 14.4%
Fc1ccc(-c2nn(-c3ccccc3Cl)c3c2cnc2ccccc23)cc1 14.3%
COc1ccc(N(CC(=O)N2CCCCCC2)S(=O)(=O)c2ccccc2)cc1 -22.5%
COc1cccc(C(=O)Oc2cc(C)[nH]c(=O)c2[N+](=O)[O-])c1 -7.6%
COc1cccc(N2C(=O)CC(N3CCN(S(=O)(=O)c4ccccc4)CC3)C2=O)c1 (stereo unspecified) 7.1%
O=C(Nc1ccc2nc(SCC(=O)N3CCc4ccccc43)sc2c1)c1ccccc1F -12.6%
CC(=O)c1c(C)n(S(=O)(=O)c2ccc(Cl)cc2)c2ccc(NS(=O)(=O)c3ccc(Cl)cc3)cc12 26.6%
Cc1ccc(Nc2ccc3cc(S(=O)(=O)N4CCCCC4)ccc3n2)cc1F 21.6%
Cc1cccc2c(=O)cc(CSc3ccccc3NC(=O)C(C)C)[nH]c12 -0.795%
CCc1nn(CC(=O)Nc2cc(C)cc(C)c2)c(=O)c2cc3sccc3n12 4.62%
Cc1ccc(N2CC(c3nnc(Cc4ccccc4Cl)o3)CC2=O)cc1 (stereo unspecified) 22.1%
O=C(Nc1cccc2cccnc12)c1cccc2c(Br)cccc12 25.1%
Cc1nc2ccn(Cc3cccs3)c(=O)c2cc1C(=O)NCc1ccc(Cl)cc1 -22%
Cc1c(Cl)cccc1-c1ccc(CNCCCSc2nnnn2C)o1 0% [at 9.22 µM]
COc1ccc(S(=O)(=O)Nc2cc3c(C(=O)OC(C)C)c(C)oc3c3ccccc23)cc1 14.5%
COC(=O)c1ccc(-c2nc3cc(NC(C)=O)ccc3o2)cc1 -7.21%
CCCN1CCN(CCCNC(=O)c2cnn(-c3ccc(C)cc3)c2-n2cccc2)CC1 -13%
COc1ccccc1N1CCN(C(=O)CSc2ncnc3c2cnn3-c2ccc(C)c(C)c2)CC1 4.55%
COc1ccccc1CNC(=O)Cn1nc(C)c2nn(-c3ccc(Cl)cc3)c(C)c2c1=O 6.06%
O=C(Nc1cccc2ccccc12)NC1CC1 4.47%
COc1ccc(OC)c(CCNC(=O)CCCn2c(=O)c3cccn3c3cccnc32)c1 9.05%
C=CCC(NCc1ccco1)c1ccc(OC)cc1 (stereo unspecified) -8.96%
CSCc1cc(N(C)C)nc(SCc2ccc(Cl)cc2Cl)n1 26.4%
CC(=O)c1ccc(S(=O)(=O)NCCC(=O)N2CCN(c3ccccn3)CC2)cc1 13.3%
COc1cccc(-c2nnc(NC(=O)c3ccc(S(=O)(=O)N(CC(C)C)CC(C)C)cc3)o2)c1 3.66%
Cc1ccc(C(=O)Nc2ccc(OCc3cc(=O)n4c(C)csc4n3)cc2)cc1 13.1%
Cc1ccc(C(=O)Nc2ccccc2F)cc1S(=O)(=O)N1CCOCC1 18%
COc1ccccc1N1CCN(Cc2ccc(OC)c3ccccc23)CC1 -3.99%
Cc1ccc(-c2cnc(C3CC3)o2)cc1S(=O)(=O)Nc1cccc(C)c1C 17%
CCn1c(=S)[nH]c2sc3c(c2c1=O)CCCCC3 7.77%
CCc1ccc(C2CC(=O)c3c([nH]c(C(=O)OCc4ccc(C)cc4)c3C)C2)cc1 (stereo unspecified) 13.6%
CCOC(=O)c1ccc(-c2ccc(/C=C(\C#N)C(=O)Nc3ccc(C)cc3)o2)cc1 13.1%
CCC(=O)N1CCc2cc(CNC(=O)Nc3ccccc3Cl)ccc21 22.9%

Potency, inactive:
CC1CC(C)(C)NC(=S)N1CCC(=O)N1CCN(Cc2ccccc2)CC1 (stereo unspecified)

Potency, active:
Cc1oc(-c2ccccc2)nc1Cn1c(SCc2cccc(C(F)(F)F)c2)nc2cccnc21 20 µM
Cc1ccc(S(=O)(=O)N2CCN(C(=O)Cc3sc(C)nc3-c3ccc(F)cc3)CC2)c(C)c1 35.5 µM
CCOC(=O)c1ccc(-n2c(CCC(=O)O)ccc2-c2ccccc2)cc1 25.1 µM and 35.5 µM
COc1ccc(-c2onc(C)c2C)cc1S(=O)(=O)NCCc1ccccc1 15.8 µM
CCOC(=O)C(=Cc1ccccc1)C(=O)c1ccccc1 6.31 µM
N/C(=N\OC(=O)CCC1CCCCC1)c1ccccn1 8.91 µM
CCOC(=O)c1ccc(NC(=O)c2csc3c2CCCCC3)cc1 20 µM
C=C1C(=O)OC2C1CCC(C)=CCCC1(C)OC21 (stereo unspecified) 14.1 µM
CC(C)OC(=O)c1ccc(COc2ccc3ccc(=O)oc3c2)o1 11.2 µM
Cc1oc2cc(Br)c(O)c(Br)c2c1C(=O)c1ccccc1 22.4 µM
O=C(COc1ccc(Cl)cc1)NCCSc1ccccc1 17.8 µM
COc1ccc(Cn2c(=O)sc3ccccc32)cc1OC 11.2 µM
COc1ccc2[nH]c3ccc(OC)cc3c2c1 8.91 µM
O=C(Nc1nnc(-c2ccc(Cl)cc2)o1)c1ccccc1Br 7.08 µM
CC(Nc1ccc([N+](=O)[O-])cc1[N+](=O)[O-])c1ccccc1 (stereo unspecified) 12.6 µM
COc1ccccc1CNC(=O)c1cc(-c2cc(F)ccc2OC)n[nH]1 22.4 µM
CC1(C(=O)NCc2ccc(F)c(F)c2)Cc2c(-c3ccc4c(c3)OCO4)ccnc2O1 (stereo unspecified) 35.5 µM
COc1cc([N+](=O)[O-])ccc1NC(=O)COC(=O)CCOc1ccc(C)cc1 17.8 µM
COc1cccc(N2C(=O)CC(N3CCc4ccccc4C3)C2=O)c1 (stereo unspecified) 17.8 µM
Cc1nc(NC(=O)c2ccc3c(c2)OCCO3)ccc1Br 12.6 µM
CCC(C)C(=O)Nc1ccccc1N1CCN(c2ccc(F)cc2)CC1 (stereo unspecified) 25.1 µM
CCCC[C@H]1COCCS(=O)(=O)N1Cc1cccc(Cl)c1 12.6 µM
CC(=O)Nc1cc(-c2ccccc2F)cn2c(-c3cccc(C(F)(F)F)c3)cnc12 31.6 µM
